Compounds with a hit are over-represented: about 6.1% of the library has one in this group of screens.
Gal4-VP16 FLuc = counter-screen for ROR gamma inhibitors: Gal4-VP16 reporter; Drosophila S2 Gal4-VP16 UAS-luciferase, luminescence, 20 h; 310,000 tested, 3.5% active; AID 2546; Potency, µM (doses to about 53.6 µM), actives largely listed as inhibitors;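 also: Gal4-VP16 expression switched on by copper sulfate through the metallothionein promoter; nearly all actives have a fitted effect of over 50% in size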
ATXN2 expr inh = ATXN2 expression inhibition. HEK-293 ATXN2-luciferase reporter, luminescence, 24 h. Potency, µM (highest dose often 57 µM), most hits filed as inhibitors. 360,000 tested, 0.72% active. AID 1745845; also: nearly all actives have a fitted effect of over 55% in size
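ATXN2-luciferase reporter cells (luciferase flanked by upstream and downstream ATXN2 gene portions) were treated 24 h at 37 °C with compounds at up to 57 uM. SteadyGlo luminescence gave expression; GF-AFC fluorescence gave viability.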
TGFb inhibitor = TGF-b pathway inhibition; 410,000 tested, 1.2% active; HepG2 CAGA-GFP TGF-b/SMAD3 reporter, GFP fluorescence, 18 h; TGF-beta stimulated, 500 pg/mL final; AID 588855; Potency, µM (doses to about 46.1 µM), usual class: inhibitors; also: nearly all actives have a fitted effect of over 65% in size
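Inhibition of TGF-beta-driven CAGA-GFP reporter expression in HEPG2 cells is measured by cellular GFP fluorescence after 18 h stimulation with 500 pg/mL recombinant TGF-beta in 1% FBS medium at 37 degrees C.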
HepG2 tox-1 = counter-screen for TGF-b inhibitors: cytotoxicity in HepG2 cells. 410,000 tested, 0.76% active. HepG2 CAGA-GFP viability, ATP luminescence, 18 h. Potency, µM (titrated, usually from 46.1 µM), most hits filed as cytotoxic. AID 588856
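CellTiter-Glo luminescence gave cytotoxicity after 18 hours at 37 degrees C. The cells were HepG2 CAGA-GFP in 1% FBS DMEM, stimulated with 500 pg/mL TGF-beta after compound addition. %Activity was normalised to no-cell wells (complete cell-killing) and DMSO (no toxicity), and curves were fitted and classified.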
S2 tox = reduces viability in counter-screen for ATXN expression inhibitors | 400,000 tested, 0.49% active | S2 cells (HEK-293 line with an ATXN2-luciferase reporter) viability, CellTiter-Fluor protease fluorescence, 24 h | Potency, µM (highest dose often 56.7 µM), hits mostly cytotoxic; also: nearly all actives have a fitted effect of over 40% in size
RORg inh = inhibitors of mouse ROR gamma transcriptional activity | P51450 | Drosophila S2 Gal4-RORgamma UAS-luciferase reporter, 20 h | Potency, µM (series often up to 53.6 µM), most hits filed as inhibitors | 310,000 tested, 5.4% active | AID 2551; also: nearly all actives have a fitted effect of over 60% in size
Target sequence (P51450 whole entry, looked up, the tested form may be a part): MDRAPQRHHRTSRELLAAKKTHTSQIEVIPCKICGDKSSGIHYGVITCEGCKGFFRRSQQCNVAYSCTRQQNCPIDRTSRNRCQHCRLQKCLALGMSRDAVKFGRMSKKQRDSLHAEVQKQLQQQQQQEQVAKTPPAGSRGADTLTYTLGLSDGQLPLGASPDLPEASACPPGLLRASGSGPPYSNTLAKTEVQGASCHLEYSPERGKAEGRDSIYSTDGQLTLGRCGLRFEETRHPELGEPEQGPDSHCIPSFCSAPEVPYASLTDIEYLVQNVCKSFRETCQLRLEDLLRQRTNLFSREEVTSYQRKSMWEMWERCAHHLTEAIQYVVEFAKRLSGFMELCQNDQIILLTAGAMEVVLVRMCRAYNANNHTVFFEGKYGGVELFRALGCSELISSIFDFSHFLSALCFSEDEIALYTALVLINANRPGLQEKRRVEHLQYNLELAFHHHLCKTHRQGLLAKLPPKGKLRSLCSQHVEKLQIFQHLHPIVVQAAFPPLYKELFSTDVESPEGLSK
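ROR gamma transcriptional activity was tracked as Gal4-UAS luciferase output in stably transfected Drosophila Schneider cells, with compound added 1 hr before 700 uM copper sulfate induction and a 20 hr ambient-temperature incubation.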
TGFb CAGA inh = TGF-b pathway inhibition, cherry-pick retest. Potency, µM (top dose mostly 46.1 µM), most hits filed as inhibitors. shares compounds with TGFb inhibitor. HepG2 CAGA-GFP TGF-b reporter, GFP fluorescence, 18 h; cells stimulated with TGF-beta, 500 pg/mL. 1,600 tested, 63% active; also: nearly all actives have a fitted effect of over 65% in size
HepG2 tox-2 = toxic to HepG2 cells in TGF-b counterscreen | shares compounds with TGFb inhibitor | HepG2 CAGA-GFP viability, ATP luminescence, 18 h; cells stimulated with TGF-beta, 500 pg/mL | Potency, µM (top dose mostly 46.1 µM), hits mostly inhibitors | 1,600 tested, 27% active | AID 720535; also: nearly all actives have a fitted effect of over 70% in size
CCL64 TGFb inh = orthogonal confirmation of TGF-b inhibitors in CCL64 cells | shares compounds with TGFb inhibitor | CCL64 CAGA-GFP reporter, TGF-b stimulated, GFP fluorescence, 18 h | Potency, µM (titrated, usually from 46.1 µM), usual class: inhibitors | 1,600 tested, 41% active; also: nearly all actives have a fitted effect of over 65% in size
COP TGFb inh = validation of TGF-b inhibitors in HepG2 COP promoter reporter; Potency, µM (titrated, usually from 46.1 µM), most hits filed as inhibitors; 1,600 tested, 3% active; shares compounds with TGFb inhibitor; HepG2 COP-GFP TGF-b reporter, GFP fluorescence, 18 h; cells stimulated by added recombinant TGF-beta; also: nearly all actives have a fitted effect of over 70% in size
Large screens that a line does not name were inactive (follow-up assays come after a bar, where shown). Calls follow the shape of the dose curve; as a rule, active = well fitted curve in the direction sought with a large enough effect; inconclusive = small, poorly fitted or top-dose-only effect, or another doubt; inactive = no such curve, though single readings can be large; an effect the other way counts as inactive or inconclusive.

Cc1c(C(=O)N2CCN(Cc3ccc4c(c3)OCO4)CC2)sc2ncnc(N3CCN(c4ccccc4F)CC3)c12	TGFb inhibitor 5µM, S2 tox inconclusive, RORg inh inconclusive (no result: ATXN2 expr inh) | TGFb CAGA inh inconclusive | HepG2 tox-2 inactive | CCL64 TGFb inh inactive | COP TGFb inh inactive
Cc1cc(NC(=O)c2c(-c3c(F)cccc3Cl)noc2C)no1	none (no result: ATXN2 expr inh)
COc1ccc(-c2cc(C(=O)Nc3ccc(C)c(C)c3)no2)cc1	none (no result: ATXN2 expr inh)
Cc1ccc(S(=O)(=O)c2nc(S(C)(=O)=O)sc2NCc2ccccc2)cc1	none (no result: Gal4-VP16 FLuc, RORg inh)
COc1ccc(-c2csc(NC(C)c3nc4cc(C(F)(F)F)ccc4n3CCOCCO)n2)cc1 (stereo not given)	ATXN2 expr inh inconclusive, TGFb inhibitor 13µM, S2 tox inconclusive (no result: Gal4-VP16 FLuc, RORg inh) | TGFb CAGA inh 23µM | HepG2 tox-2 inconclusive | CCL64 TGFb inh inconclusive | COP TGFb inh inactive
Cc1cc(C)c(NC(=O)CSc2nc(=O)n(Cc3cccnc3)c3c2CCC3)c(C)c1	none (no result: Gal4-VP16 FLuc, RORg inh)
O=C1C=C(NC2=CC3OC(c4ccccc4)OCC3OC2=O)CCC1 (stereo not given)	Gal4-VP16 FLuc 10µM, TGFb inhibitor 10µM, S2 tox inconclusive, RORg inh 10µM | TGFb CAGA inh 10µM | HepG2 tox-2 inconclusive | CCL64 TGFb inh 13µM | COP TGFb inh inactive
CC(Oc1ccccc1F)C(=O)NCC1(N2CCOCC2)CCCCC1 (stereo not given)	none (no result: Gal4-VP16 FLuc, ATXN2 expr inh, S2 tox, RORg inh)
CCC1=Nc2cc(C(=O)NCc3ccco3)ccc2Sc2ccc(C)cc21	TGFb inhibitor inconclusive | TGFb CAGA inh 2.3µM | HepG2 tox-2 inactive | CCL64 TGFb inh 1.5µM | COP TGFb inh inactive
COc1ccc(OCC(=O)N2c3ccc(C)cc3C3CN(C)CCC32)cc1 (stereo not given)	none
COc1cc2ccc(C(C)=NNC(N)=S)cc2cc1OC	TGFb inhibitor inconclusive, S2 tox inconclusive (no result: Gal4-VP16 FLuc, ATXN2 expr inh, RORg inh)
O=C(c1ccc(C(F)(F)F)cc1)N1CCC(=O)N(C(COCc2ccccc2)Cc2ccccc2)CC1 (stereo not given)	ATXN2 expr inh inconclusive, TGFb inhibitor inconclusive, S2 tox inconclusive
Cc1c(C(=O)OCC(C)C)[nH]c2c1C(=O)CC(c1ccco1)C2 (stereo not given)	TGFb inhibitor inconclusive, S2 tox inconclusive, RORg inh inconclusive | TGFb CAGA inh 9.2µM | HepG2 tox-2 inactive | CCL64 TGFb inh 8.2µM | COP TGFb inh inactive
NCc1csc(Nc2nncc3ccccc23)n1	TGFb inhibitor inconclusive (no result: Gal4-VP16 FLuc, RORg inh)
COc1ccc(N(Cc2cccs2)C(=O)COc2cccc(C)c2C)cc1	TGFb inhibitor inconclusive (no result: Gal4-VP16 FLuc, ATXN2 expr inh, S2 tox, RORg inh)
CCOC(=O)c1ccc(NC(=O)c2c(NCc3sccc3C)sc3c2CCCCC3)cc1	none (no result: Gal4-VP16 FLuc, RORg inh)
CCOc1ccc2[nH]c(=O)c(=O)[nH]c2c1	TGFb inhibitor inconclusive
CSc1ccc(/C=C2\C=C(C(O)c3ccc(SC)cc3)c3ccccc32)cc1 (stereo not given)	none (no result: Gal4-VP16 FLuc, ATXN2 expr inh, S2 tox, RORg inh)
Cc1ccc2c(C)ccc(O)c2n1	Gal4-VP16 FLuc inconclusive, TGFb inhibitor 7.1µM, RORg inh 11µM | TGFb CAGA inh inactive | HepG2 tox-2 inactive | CCL64 TGFb inh inactive | COP TGFb inh inactive
COc1ccc(N2CC(NC(=O)c3ccc(S(=O)(=O)N4CCOCC4)cc3)CC2=O)cc1OC (stereo not given)	none (no result: Gal4-VP16 FLuc, RORg inh)
CC(=O)c1ccc(-c2cnc3c(NC=O)cc(-c4ccccc4Oc4ccccc4)cn23)cc1	ATXN2 expr inh inconclusive, TGFb inhibitor 11µM (no result: Gal4-VP16 FLuc, S2 tox, RORg inh) | TGFb CAGA inh inconclusive | HepG2 tox-2 inactive | CCL64 TGFb inh inconclusive | COP TGFb inh inactive
Cc1ccc2c(c1)nnn2C1CCN(CC(=O)Nc2ccccc2N2CCOCC2)CC1	TGFb inhibitor 10µM, S2 tox inconclusive | TGFb CAGA inh inconclusive | HepG2 tox-2 inconclusive | CCL64 TGFb inh inconclusive | COP TGFb inh inactive
Cc1ccc(-c2csc(NC(=O)CCNC(=O)c3ccccc3Cl)n2)cc1	TGFb inhibitor inconclusive, S2 tox inconclusive, RORg inh inconclusive (no result: ATXN2 expr inh)
O=C(NCc1ccccc1Cl)c1ccc(CSCc2cccc(F)c2)o1	TGFb inhibitor inconclusive (no result: Gal4-VP16 FLuc, ATXN2 expr inh, S2 tox, RORg inh)
Cc1ccc(-c2csc(NC(=O)CCNC(=O)c3ccc(Cl)cc3)n2)cc1	Gal4-VP16 FLuc inconclusive, ATXN2 expr inh inconclusive, TGFb inhibitor inconclusive, S2 tox inconclusive, RORg inh inconclusive | TGFb CAGA inh inactive | HepG2 tox-2 inactive | CCL64 TGFb inh inconclusive | COP TGFb inh inactive
CCc1noc(C)c1C(=O)Nc1nc(-c2ccc(Cl)cc2Cl)cs1	Gal4-VP16 FLuc inconclusive, TGFb inhibitor 11µM, S2 tox inconclusive, RORg inh inconclusive | TGFb CAGA inh 15µM | HepG2 tox-2 15µM | CCL64 TGFb inh inconclusive | COP TGFb inh inactive
C=C(C(=O)c1ccccc1)C(CC(=O)c1ccccc1)c1ccccc1 (stereo not given)	ATXN2 expr inh 25µM, TGFb inhibitor 13µM, S2 tox inconclusive, RORg inh inconclusive | TGFb CAGA inh 9.2µM | HepG2 tox-2 10µM | CCL64 TGFb inh 9.2µM | COP TGFb inh inactive
